Experimental data from the supplement of paper PMC10681739.

How the values were obtained:
[1] = molecular target: T1, ETS1 (UniProt P14921); assay: ETS1 binding intensity (PBM fluorescence), ETS1 alone (arbitrary fluorescence units); higher = stronger binding; details: ETS1 concentration 1 nM; RUNX1 concentration 0 nM
T1 sequence: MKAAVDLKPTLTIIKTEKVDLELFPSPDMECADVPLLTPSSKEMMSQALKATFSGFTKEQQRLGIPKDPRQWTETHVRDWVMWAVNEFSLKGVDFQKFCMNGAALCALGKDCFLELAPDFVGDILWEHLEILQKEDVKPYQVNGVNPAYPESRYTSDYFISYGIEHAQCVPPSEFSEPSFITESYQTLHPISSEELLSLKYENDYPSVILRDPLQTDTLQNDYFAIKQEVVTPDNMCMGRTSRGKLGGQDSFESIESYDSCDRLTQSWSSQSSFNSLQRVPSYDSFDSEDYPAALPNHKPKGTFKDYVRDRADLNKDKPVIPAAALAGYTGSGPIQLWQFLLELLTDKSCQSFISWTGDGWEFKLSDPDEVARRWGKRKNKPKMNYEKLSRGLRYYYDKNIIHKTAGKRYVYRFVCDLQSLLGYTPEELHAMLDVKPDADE

[2] = molecular target: RUNX1 (UniProt Q01196); assay: RUNX1 binding intensity (PBM fluorescence), RUNX1 alone (arbitrary fluorescence units); higher = stronger binding; details: RUNX1 concentration 2 nM; ETS1 concentration 0 nM
Sequence of RUNX1 (Q01196 whole entry): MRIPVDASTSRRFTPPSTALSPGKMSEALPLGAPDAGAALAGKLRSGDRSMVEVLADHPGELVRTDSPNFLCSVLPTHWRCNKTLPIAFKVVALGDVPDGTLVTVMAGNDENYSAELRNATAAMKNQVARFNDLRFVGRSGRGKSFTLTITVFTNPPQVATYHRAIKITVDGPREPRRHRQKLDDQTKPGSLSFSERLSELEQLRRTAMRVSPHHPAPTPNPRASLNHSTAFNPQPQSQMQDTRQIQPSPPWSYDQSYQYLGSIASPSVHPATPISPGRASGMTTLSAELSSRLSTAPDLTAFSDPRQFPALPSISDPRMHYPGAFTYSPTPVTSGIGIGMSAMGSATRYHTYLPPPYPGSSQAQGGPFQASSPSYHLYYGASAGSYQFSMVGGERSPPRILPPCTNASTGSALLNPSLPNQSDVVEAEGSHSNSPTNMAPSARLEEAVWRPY
Protocol: (§1)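 Cooperative gcPBM on 36-bp genomic probes with neighbouring ETS1 and RUNX1 sites. Recombinant human RUNX1 (2 nM) was incubated alone or with ETS1 (25 nM) and detected with anti-RUNX1 antibody plus Alexa488 secondary. Values are medians over 4 replicate spots; the RUNX1+ETS1 data were normalised to the RUNX1-only data. The probes sit in constant array flanks that are not printed.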

[3] = molecular target: T1, ETS1; assay: ETS1 binding intensity (PBM fluorescence) in presence of RUNX1, normalised to ETS1-only experiment (arbitrary fluorescence units); higher = stronger binding; details: ETS1 concentration 1 nM; RUNX1 concentration 25 nM
[4] = molecular target: RUNX1 (UniProt Q01196); assay: RUNX1 binding intensity (PBM fluorescence) in presence of ETS1, normalised to RUNX1-only experiment (arbitrary fluorescence units); higher = stronger binding; details: RUNX1 concentration 2 nM; ETS1 concentration 25 nM
Protocol: as §1
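Wherever RUNX1 binding intensity (PBM fluorescence) in presence of ETS1, normalised to RUNX1-only experiment is given: Full-length recombinant human ETS1 or RUNX1 bound to double-stranded 36-bp genomic probes on microarrays, detected by protein-specific primary antibody and Alexa488 secondary, spot fluorescence as median of four replicate spots.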
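Wherever RUNX1 binding intensity (PBM fluorescence), RUNX1 alone is given: Full-length recombinant human RUNX1 bound to double-stranded 36-bp genomic probes on a high-density microarray, scored as Alexa488 fluorescence per spot via anti-RUNX1 antibody, median of four replicate spots.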

| Sequence | ETS1 binding intensity [1] | RUNX1 binding intensity [2] | ETS1 binding intensity [3] | RUNX1 binding intensity [4] |
| --- | --- | --- | --- | --- |
| ACCAGCCCAGGAAGCATCTGCGGTTCAAGTGGCCAC | 452 | 1130 | 1470 | 1750 |
| TGGTTAGGGAGAGGGGGATGTGGTTAGGGTGAGGGA | 530 | 1110 | 3960 | 1140 |
| CCCACTCCACTTCCGCCACCGCCGCAGCCGCCGCTG | 1430 | 1980 | 1420 | 5930 |
| CAGAGAGCGGACTTCCGCGACGCGGGTAAGCCGGGC | 498 | 670 | 368 | 894 |
| CGGGCGAGCGCAGGATGCGGTTGTCGAACGCGCGGC | 764 | 762 | 1050 | 1100 |
| CTGAGACCTCGGGCAGGATGTGGCTTCCCCAGAGTT | 4700 | 684 | 7460 | 1180 |
| CTCCTGTTCCGGCTCAAAGGGAAACCGCTGCTTTTC | 605 | 1210 | 907 | 1460 |
| AGCCCGCCGGAAACTAGCGTCACCGCGCCAAGGTTC | 1440 | 691 | 1250 | 1160 |
| CCATCTTCATACAGGATGCTGTGGTATGTAAAACAA | 2110 | 787 | 3590 | 1240 |
| TGACATGGCTTCCGCCTTGGGCTTTGTGGTCTCCCA | 513 | 890 | 1150 | 1760 |
| GAGCCCAACCGGCATCCGTCGCGGTTGGACGTGGGC | 343 | 761 | 490 | 1070 |
| AGTCTAACCAACAAAGGATGTGGTAGGTAAAAGGTT | 1250 | 834 | 2640 | 959 |
| GGGCCCACATCCGGCGCGCGCAACCGCAGCCTACTG | 1120 | 2530 | 6540 | 13100 |
| GGGCCAGAGACGCCGGAAGTGACCGCGCGGTGCGCC | 11700 | 729 | 18400 | 1210 |
| CTGTTTCCTGCCTTTGCTGTCTGTGACCGCATCAGT | 478 | 1310 | 1490 | 2840 |
| TGAGTCACATCCTGCAGGGCTGCGGTATCCTGGCTT | 773 | 928 | 1680 | 3310 |
| GGGCCCTTCCTGTGGCGCCTGCCGAGCTGTGGTTGG | 388 | 716 | 496 | 1380 |
| GTGGCTATGGGAAGTGGGGTGCGGTTTCTGCCGGGG | 554 | 1340 | 3070 | 1670 |
| GTTGTGCTCTTTCCTGCTTCCCGCAGTTTTTTAGTT | 626 | 1470 | 921 | 1890 |
| TCCCCACATCCTTTAAAACGATGAGATAACCACATG | 398 | 1000 | 636 | 2960 |
| TGCAGCTATGGCCGGAAGCCTGTGGGTGTGGGAGGA | 4180 | 726 | 4580 | 906 |

| Sequence | ETS1 binding intensity [1] | RUNX1 binding intensity [2] | ETS1 binding intensity [3] | RUNX1 binding intensity [4] |
| --- | --- | --- | --- | --- |
| GACAGCAACTCCACTTCCTGTGGGCGAGGGCCCTGT | 1850 | 835 | 2270 | 1790 |
| GCAAACAGCACATCCGGTGTGGTCGACGGGTCCTCC | 5820 | 728 | 6160 | 1830 |
| CGGCTGTTTTCCAGGATGTTGTGGTCATGGCGGTGT | 1590 | 2920 | 6320 | 4090 |
| TGTGGAGACAGGAAGCACTAACCTCAAACCTCTTTC | 2730 | 908 | 8830 | 1770 |
| TTGTCGGGTATGGGATGTGGGCAGAGAGTATGATGG | 604 | 866 | 835 | 797 |
| GCCTCCTCAGGAAATTGCCCAAAATAGCCACATGTC | 735 | 1090 | 667 | 1240 |
| CGGGCTGGGAGGAAGTGATGGCTGACCACAGAGGAG | 1130 | 1000 | 4610 | 1570 |
| CGAAGCCAGGAAATAAGGATAAACCACAGAAAGAAA | 1060 | 1260 | 3180 | 2010 |
| TATCAATAAGGAAGTACAATCACCAAACCACAAGCC | 619 | 1170 | 2700 | 1140 |
| TGGCTTGTTTCCGGTTCCTCTGTGGCGCCGTTCTCG | 3480 | 938 | 2820 | 2890 |
| GACATATCCTGCATTCTCAGAAAAACCACAGGCTAG | 391 | 1290 | 1050 | 2000 |
| GAGGAAGAGTCTTCCTGTAACCACTAGAGGGCGCTG | 592 | 705 | 663 | 960 |
| ACACAGGAAGGACGCACGCTCCCGCCCCAACCACAT | 690 | 901 | 563 | 1060 |
| GAAACCGGAAGCGGCGGCTGTCCGCGGTGCCGGCTG | 5800 | 717 | 6810 | 1550 |
| GGGGCAGCTTCCGGCAGGAGAGCCCGCATTCACGGC | 731 | 1370 | 751 | 2360 |
| GCGGGCGGAAGTGCCGAGGTTGTACCGCGGCGCTGG | 2020 | 714 | 2260 | 1200 |
| TCTCTTCCTGTGATGGAAATACATTGAGGTTTGCGA | 523 | 787 | 743 | 1740 |
| ATCTTACCCCGGAAATGACAACAGTGCCGCAAACTG | 7580 | 906 | 10400 | 1620 |
| GTCTTACTTCCTGTCCCCGCCCACCGCGACTGTCTT | 2560 | 1740 | 3520 | 3600 |
| TGGCTGTGAGCTGCAGGATGTGGTCAGGAGAGGAAG | 2180 | 804 | 19700 | 2310 |
